“And” between values parts separate entries of the source, which are not always exact repeats. Equal values may be shown once. Where a name gives a salt, the structure may show the parent alone.
tested on: HeLa; assay: nuclear count per well, robust Z-score vs DMSO; higher = more cells (less toxicity); settings: 10 µM; 6 h
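Throughout, for MALAT1 nuclear FISH intensity, robust Z-score vs DMSO: High-content confocal imaging of branched-DNA amplified FISH in 384-well plates, Hoechst-defined nuclei, score is well value minus plate DMSO median over DMSO robust SD, four wells per compound.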
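Throughout, for nuclear count per well, robust Z-score vs DMSO: Hoechst-stained nuclei counted by automated confocal imaging of four fields per well in 384-well plates, with the robust Z-score based on the per-plate DMSO median and robust SD.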

Structure (SMILES) | nuclear count per well
NC(=O)c1cccc(N)c1 [3-aminobenzamide (3-ABA)] | -0.443
O=C(NCCCCCCNC(=O)ON=C1CCCCC1)ON=C1CCCCC1 | 0.866 and 0.536
C=CCNc1ncnc2ccc(Br)cc12 | -1.19
COc1cc(C(C)=O)ccc1OCCCN1CCC(c2noc3cc(F)ccc23)CC1 [Iloperidone] | 0.0344
CC(=O)O[C@@]12CO[C@@H]1C[C@H](O)[C@@]1(C)C(=O)[C@H](O)C3=C(C)[C@@H](OC(=O)[C@H](O)[C@@H](NC(=O)OC(C)(C)C)c4ccccc4)C[C@@](O)([C@@H](OC(=O)c4ccccc4)[C@H]21)C3(C)C [Docetaxel (Taxotere)] | -3.75
O=C(C1CCCCC1)N1CC(=O)N2CCc3ccccc3C2C1 (stereo unspecified) [Praziquantel] | 0.7
O=C(O)CCCCC(=O)O [Adipic acid] | -0.243
CC(C)c1nc(CN(C)C(=O)N[C@H](C(=O)N[C@@H](Cc2ccccc2)C[C@H](O)[C@H](Cc2ccccc2)NC(=O)OCc2cncs2)C(C)C)cs1 [Ritonavir] | 0.114
CC[C@]1(O)C[C@@H]2CN(CCc3c([nH]c4ccccc34)[C@@](C(=O)OC)(c3cc4c(cc3OC)N(C)[C@H]3[C@@](O)(C(=O)OC)[C@H](OC(C)=O)[C@]5(CC)C=CCN6CC[C@]43[C@@H]65)C2)C1 [Vinblastine Sulfate] | -3.09
CCCCC[C@H](O)/C=C/C1=C(C/C=C\CCCC(=O)O)C(=O)CC1 [Prostaglandin B2] | 1.37
CCCCNC(=O)NS(=O)(=O)c1ccc(C)cc1 [Tolbutamide] | 0.69
N#CC(=Cc1cc(Cl)cc(Cl)c1)c1cccnc1 | -0.32
C[C@@H]1[C@H](O)[C@@H](C)/C=C/C=C/C=C/C=C/C=C/C=C/C=C/[C@H](O[C@@H]2O[C@H](C)[C@@H](O)[C@H](N)[C@@H]2O)C[C@@H]2O[C@](O)(C[C@@H](O)C[C@@H](O)[C@H](O)CC[C@@H](O)C[C@@H](O)CC(=O)O[C@H]1C)C[C@H](O)[C@H]2C(=O)O [Amphotericin B] | 0.998
CC(N)C12CC3CC(CC(C3)C1)C2 (stereo unspecified) | -0.939
CC[C@H]1OC(=O)[C@H](C)[C@@H](O[C@H]2C[C@@](C)(OC)[C@@H](O)[C@H](C)O2)[C@H](C)[C@@H](O[C@@H]2O[C@H](C)C[C@H](N(C)C)[C@H]2O)[C@](C)(O)C[C@@H](C)C(=O)[C@H](C)[C@@H](O)[C@]1(C)O [Erythromycin] | 0.151
NC(=O)OCC(COC(N)=O)c1ccccc1 [Felbamate] | -0.596
CN(C)CC/C=C1/c2ccccc2COc2ccc(CC(=O)O)cc21 [Olopatadine] | -0.601

Structure (SMILES) | nuclear count per well
c1ccc2[nH]c(-c3cscn3)nc2c1 [Thiabendazole] | 0.317
CCCCCCCC/C=C\CCCCCCCC(N)=O [9,10-Octadecenoamide] | 0.918
CN1CCC(=C2c3ccccc3CC(=O)c3sccc32)CC1 [Ketotifen Fumarate] | -0.314
CC(=O)OCC(=O)[C@@]1(O)CC[C@H]2[C@@H]3CCC4=CC(=O)CC[C@]4(C)[C@H]3[C@@H](O)C[C@@]21C [Hydrocortisone Acetate] | 1.42
CC(C)(Oc1ccc(C2CC2(Cl)Cl)cc1)C(=O)O (stereo unspecified) [Ciprofibrate] | -0.743
COc1ccc2[nH]cc(CCNC(C)=O)c2c1 [Melatonin] | 0.0513
c1ccc2c(c1)CCCC2C1=NCCN1 (stereo unspecified) | 0.0582
NC(=O)N[C@@H](CCC(=O)O)C(=O)O [Carglumic Acid] | 2.03
CCCC[C@@H](C)/C=C(C)/C=C(\C)C(=O)NC1=C[C@@](O)(/C=C/C=C/C=C/C(=O)NC2=C(O)CCC2=O)[C@@H]2O[C@@H]2C1=O [Manumycin A] | 1.21
O=C1OCCN1/N=C/c1ccc([N+](=O)[O-])o1 [Furazolidone] | 1.68
CCCCCCCCCCCCCCC(F)C(=O)O (stereo unspecified) [2-Fluoropalmitic acid] | -0.116
O=C1O[C@H](CO)[C@@H](O)[C@H](O)[C@H]1O | -0.496
Fc1ccc(-n2cc(CCCCN3CCC4(CC3)OCc3ccccc34)c3ccccc32)cc1 [Siramesine fumarate salt] | 0.93
CCCCC[C@H](O)/C=C/[C@@H]1[C@@H](C/C=C\CCCC(=O)O)[C@@H](O)C[C@@H]1O [9a,11b-Prostaglandin F2] | -0.0749
N=C(N)c1ccc(OCCCCCOc2ccc(C(=N)N)cc2)cc1 [Pentamidine Isethionate] | -0.511
CCCCCCCC/C=C\CCCCCCCCOC[C@H](COP(=O)([O-])OCC[N+](C)(C)C)OC(C)=O | -0.585

tested on: HeLa; assay: MALAT1 nuclear FISH intensity, robust Z-score vs DMSO; higher = more nuclear MALAT1 lncRNA, active = -3 or less; settings: 10 µM; 6 h

Structure (SMILES) | MALAT1 nuclear FISH intensity
NC(=O)c1cccc(N)c1 [3-aminobenzamide (3-ABA)] | -1.46 (inactive)
O=C(NCCCCCCNC(=O)ON=C1CCCCC1)ON=C1CCCCC1 | -1.01 (inactive) and -1.36 (inactive)
C=CCNc1ncnc2ccc(Br)cc12 | -1.43 (inactive)
COc1cc(C(C)=O)ccc1OCCCN1CCC(c2noc3cc(F)ccc23)CC1 [Iloperidone] | -0.486 (inactive)
CC(=O)O[C@@]12CO[C@@H]1C[C@H](O)[C@@]1(C)C(=O)[C@H](O)C3=C(C)[C@@H](OC(=O)[C@H](O)[C@@H](NC(=O)OC(C)(C)C)c4ccccc4)C[C@@](O)([C@@H](OC(=O)c4ccccc4)[C@H]21)C3(C)C [Docetaxel (Taxotere)] | -0.196 (inactive)
O=C(C1CCCCC1)N1CC(=O)N2CCc3ccccc3C2C1 (stereo unspecified) [Praziquantel] | -0.428 (inactive)
O=C(O)CCCCC(=O)O [Adipic acid] | 0.488 (inactive)
CC(C)c1nc(CN(C)C(=O)N[C@H](C(=O)N[C@@H](Cc2ccccc2)C[C@H](O)[C@H](Cc2ccccc2)NC(=O)OCc2cncs2)C(C)C)cs1 [Ritonavir] | -0.307 (inactive)
CC[C@]1(O)C[C@@H]2CN(CCc3c([nH]c4ccccc34)[C@@](C(=O)OC)(c3cc4c(cc3OC)N(C)[C@H]3[C@@](O)(C(=O)OC)[C@H](OC(C)=O)[C@]5(CC)C=CCN6CC[C@]43[C@@H]65)C2)C1 [Vinblastine Sulfate] | 0.463 (inactive)
CCCCC[C@H](O)/C=C/C1=C(C/C=C\CCCC(=O)O)C(=O)CC1 [Prostaglandin B2] | 0.128 (inactive)
CCCCNC(=O)NS(=O)(=O)c1ccc(C)cc1 [Tolbutamide] | -0.395 (inactive)
Oc1ccc(-c2nc(-c3ccc(F)cc3)c(-c3ccncc3)[nH]2)cc1 | -0.672 (inactive) and -1.03 (inactive)
N#CC(=Cc1cc(Cl)cc(Cl)c1)c1cccnc1 | -0.585 (inactive)
CN(C)CCCn1cc(C2=C(c3c[nH]c4ccccc34)C(=O)NC2=O)c2ccccc21 | -0.278 (inactive) and -2.74 (inactive)
C[C@@H]1[C@H](O)[C@@H](C)/C=C/C=C/C=C/C=C/C=C/C=C/C=C/[C@H](O[C@@H]2O[C@H](C)[C@@H](O)[C@H](N)[C@@H]2O)C[C@@H]2O[C@](O)(C[C@@H](O)C[C@@H](O)[C@H](O)CC[C@@H](O)C[C@@H](O)CC(=O)O[C@H]1C)C[C@H](O)[C@H]2C(=O)O [Amphotericin B] | -0.929 (inactive)
CC(N)C12CC3CC(CC(C3)C1)C2 (stereo unspecified) | -1.27 (inactive)
CC[C@H]1OC(=O)[C@H](C)[C@@H](O[C@H]2C[C@@](C)(OC)[C@@H](O)[C@H](C)O2)[C@H](C)[C@@H](O[C@@H]2O[C@H](C)C[C@H](N(C)C)[C@H]2O)[C@](C)(O)C[C@@H](C)C(=O)[C@H](C)[C@@H](O)[C@]1(C)O [Erythromycin] | 0.88 (inactive)

Structure (SMILES) | MALAT1 nuclear FISH intensity
NC(=O)OCC(COC(N)=O)c1ccccc1 [Felbamate] | 1.02 (inactive)
CN(C)CC/C=C1/c2ccccc2COc2ccc(CC(=O)O)cc21 [Olopatadine] | -0.761 (inactive)
c1ccc2[nH]c(-c3cscn3)nc2c1 [Thiabendazole] | -0.594 (inactive)
CCCCCCCC/C=C\CCCCCCCC(N)=O [9,10-Octadecenoamide] | -1.63 (inactive)
CN1CCC(=C2c3ccccc3CC(=O)c3sccc32)CC1 [Ketotifen Fumarate] | -1.02 (inactive)
CC(=O)OCC(=O)[C@@]1(O)CC[C@H]2[C@@H]3CCC4=CC(=O)CC[C@]4(C)[C@H]3[C@@H](O)C[C@@]21C [Hydrocortisone Acetate] | 0.655 (inactive)
CC(C)(Oc1ccc(C2CC2(Cl)Cl)cc1)C(=O)O (stereo unspecified) [Ciprofibrate] | -0.469 (inactive)
COc1ccc2[nH]cc(CCNC(C)=O)c2c1 [Melatonin] | 0.141 (inactive)
O=C(Nc1ccccc1)c1cc([N+](=O)[O-])ccc1Cl | -1.22 (inactive) and -0.08 (inactive)
c1ccc2c(c1)CCCC2C1=NCCN1 (stereo unspecified) | -0.177 (inactive)
NC(=O)N[C@@H](CCC(=O)O)C(=O)O [Carglumic Acid] | -0.983 (inactive)
COc1cccc(-c2cc(=O)c3ccccc3o2)c1N | -0.178 (inactive) and 0.3 (inactive) and 1.49 (inactive)
C[C@@H](N)[C@H]1CC[C@H](C(=O)Nc2ccncc2)CC1 | -2.88 (inactive) and -3.24 (active)
CCCC[C@@H](C)/C=C(C)/C=C(\C)C(=O)NC1=C[C@@](O)(/C=C/C=C/C=C/C(=O)NC2=C(O)CCC2=O)[C@@H]2O[C@@H]2C1=O [Manumycin A] | 1.62 (inactive)
O=C1OCCN1/N=C/c1ccc([N+](=O)[O-])o1 [Furazolidone] | 1.18 (inactive)
CCCCCCCCCCCCCCC(F)C(=O)O (stereo unspecified) [2-Fluoropalmitic acid] | -0.41 (inactive)

— the supplement of paper PMC9844399
